Source: PubChem BioAssay (The Scripps Research Institute Molecular Screening Center)
TEAD-YAP block: TEAD-YAP interaction inhibition. 640,000 compounds, 1.4% hits. inhibition, % at 9.12 µM. AID 1259422. HEK-TIYL cells, TEAD-Gal4/YAP UAS-luciferase luminescence; in the data active = inhibition above about 32%;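 also: 0% = median of test compound wells and 100% = reference inhibitor wells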
GPR151 ag: activators of human GPR151; Q8TDV0; PathHunter beta-arrestin GPR151 cells, luminescence; activation, % at 11.2 µM; 650,000 compounds, 1% hits; AID 1508602; in the data active = activation above about 4.9%;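 also: 0% = median of compound wells and 100% = cells with positive control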
Target sequence (Q8TDV0 whole entry, looked up): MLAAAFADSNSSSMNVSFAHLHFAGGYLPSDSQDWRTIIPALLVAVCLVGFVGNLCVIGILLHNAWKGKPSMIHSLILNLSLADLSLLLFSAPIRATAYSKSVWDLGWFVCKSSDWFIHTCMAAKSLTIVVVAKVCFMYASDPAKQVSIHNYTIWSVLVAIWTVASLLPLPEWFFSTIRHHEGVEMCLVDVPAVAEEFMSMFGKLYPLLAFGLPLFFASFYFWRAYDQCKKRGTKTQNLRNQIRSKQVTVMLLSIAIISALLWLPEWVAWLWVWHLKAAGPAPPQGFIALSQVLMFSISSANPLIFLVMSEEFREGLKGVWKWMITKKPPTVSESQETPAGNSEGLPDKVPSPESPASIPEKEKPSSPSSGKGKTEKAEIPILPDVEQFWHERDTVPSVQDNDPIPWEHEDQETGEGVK
FBW7 act: activators of human E3 ligase FBW7. 650,000 compounds, 0.13% hits. AlphaScreen FBW7–phospho-cyclin E peptide binding, activator screen. normalized activity (activation), % at 26.1 µM; in the data active = normalized activity above about 1.9%;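 also: purified mutant Fbw7 with reduced substrate affinity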
MITF primary: inhibitors of human MITF; 650,000 compounds, 0.91% hits; O75030; inhibition, % at 2.6 µM; AlphaScreen MITF homodimerization, bead proximity signal; in the data active = inhibition above about 50%;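 also: 0% = vehicle wells with protein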
MITF inh conf: confirmation of human MITF inhibitors. inhibition, % at 2.6 µM. 4,700 compounds, 16% hits. shares compounds with MITF primary. AlphaScreen MITF homodimerization, biotin/His-MITF beads;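 active = inhibition above a cutoff derived from the DMSO control wells, cut at about 28% in these data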;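 also: 0% = MITF dimer wells with DMSO only; inhibitors lower the bead chemiluminescence by keeping MITF from dimerizing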
AlphaScreen DR: optically interferes with AlphaScreen signal in dose response; AID 1259373; shares compounds with MITF primary; IC50, µM; AlphaScreen optical interference counterscreen, cell-free; 480 compounds, 6% hits; call rule not given here
AS interf ctr: optically interferes with AlphaScreen signal; shares compounds with MITF primary; LysRS AlphaScreen counterscreen, signal interference, triplicate; inhibition, % at 2.6 µM; 4,700 compounds, 7.6% hits;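 active = inhibition above a cutoff derived from the DMSO control wells, cut at about 30% in these data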
* marks the source's active call; other numbers are inactive results; . = no result given; ! = a repeat was not active. Shown are actives, neighbours in structure and some others; about 3.5% of the full set was active somewhere.

SMILES	TEAD-YAP block	GPR151 ag	FBW7 act	MITF primary	MITF inh conf	AS interf ctr	others
C=CCNCc1nc2sc(C(=O)OCC)c(C)c2c(=O)[nH]1	-1	2	0	8	.	.
CC(=O)c1c(C)oc2ccc(N(C(=O)c3ccccc3Cl)S(=O)(=O)c3ccc(Br)cc3)cc12	3	0	0	6	.	.
O=C(CNCc1ccc(F)cc1)Nc1ccc(C(=O)N2CCCCC2)cc1	6	-1	0	69*	9	17
O=C(NCc1ccccc1Cl)c1nnc(-c2ccncc2)o1	0	1	-1	-3	.	.
COc1cccc(C(=O)NCc2nnc(SCC(=O)N3N=C(c4cccs4)CC3c3ccc(C)cc3)n2-c2ccccc2)c1 (configuration not stated)	7	1	0	-12	.	.
COc1ccccc1/C=N/NC(=O)c1[nH]c(C)c(C(=O)N/N=C/c2ccccc2OC)c1C	1	0	0	-2	.	.
Cc1cccnc1NCc1ccc(O)c2ncccc12	-4	1	-1	64*	52*	91*
CCCCN(C)CCCNC(=O)CSCc1ccccc1Cl	4	-1	0	76*	-2	-1
CC(=O)c1ccc(N=Nc2c(C)[nH][nH]c2=O)cc1	-21	-6	0	0	.	.
Cc1ncc(CO)c(/C=N/N=C/c2cccc(Cl)c2Cl)c1O	8	-1	1	53*	-4	-4
COC(=O)c1ccc(NC(=O)/C(=C\c2cccc([N+](=O)[O-])c2)NC(=O)c2cc(OC)ccc2Br)cc1	-8	1	0	7	.	.
CCOc1ccccc1N1CCN(C(=O)C2CCNCC2)CC1	6	0	0	58*	11	13
Cc1cc(Cl)cc(C)c1OCCN1CCNCC1	0	3	0	55*	-4	-4
O=c1nc(SCc2ccccc2)c2c(n1CCCO)CCCC2	2	-1	0	80*	-3	5
CCC(C)NCCOCCOc1ccc(Cl)c(Cl)c1 (configuration not stated)	-6	1	0	66*	-3	-5
Cc1oc(-c2cccs2)nc1CSCC(=O)N1CCCC1	2	0	0	-5	.	.
O=C(N/N=C/c1cccc2cccnc12)c1ccncc1	1	0	0	96*	112*	100*
COc1ccc(CCNC(=O)CCNC(=O)c2cc(OC)c(OC)c(OC)c2)cc1OC	-3	1	0	10	.	.
CN(C)C=Nc1cc2c(cc1[N+](=O)[O-])OCCO2	-7	1	0	51*	9	7
CCOC(=O)c1ccc(NC(=S)NC(=O)/C=C/c2ccco2)cc1	-1	0	0	69*	4	3
CC(C)(C)c1ccc(S(=O)(=O)N2CCN(c3ccc([N+](=O)[O-])c(N4CCCCC4)c3)CC2)cc1	-4	-1	1	27	.	.
O=[N+]([O-])c1ccc(N2CCc3ccccc3C2)c([N+](=O)[O-])c1	4	-1	0	-6	.	.
Cc1ccc(S(=O)(=O)N2CCCC(N3CCOCC3)C2)cc1Cl (configuration not stated)	7	2	0	7	.	.
CCS(=O)(=O)N1CCN(Cc2ccccc2OC)CC1	3	-1	0	58*	7	11
c1ccc(C2CCC(N3CCN(Cc4cccnc4)CC3)CC2)cc1 (configuration not stated)	2	-1	0	65*	-10	12
SMILES	TEAD-YAP block	GPR151 ag	FBW7 act	MITF primary	MITF inh conf	AS interf ctr	others
O=C(CN1CCN(C(c2ccccc2)c2ccccc2)CC1)NCc1cccs1	-5	0	0	35	.	.
O=[N+]([O-])c1cccc(CN2CCN(Cc3ccccn3)CC2)c1	-2	0	0	101*	-8	-2
CCOC(=O)C1=C(C)N=c2s/c(=C\c3cc(C)n(-c4ccc(C)cc4)c3C)c(=O)n2C1c1ccc(OC)cc1 (configuration not stated)	17	3	0	-7	.	.
CC(=O)Nc1sc2ccccc2c1[N+](=O)[O-]	9	1	0	-6	.	.
CC(C)(C)c1cc(Cl)ccc1OCCN1CCNCC1	-6	1	0	59*	-20	10
CCOc1ccc2c(-c3cc4ccccc4oc3=O)cc(=O)oc2c1	-1	2	0	1	.	.
Cn1c(CN2CCOCC2)nnc1SCC(N)=O	2	1	0	4	.	.
c1coc(CN2CCN(Cc3cccc4ccccc34)CC2)c1	-17	-2	0	76*	15	16
CC(C)CNC(=O)C(=O)NCC1OCCCN1S(=O)(=O)c1ccc(Cl)cc1 (configuration not stated)	-3	0	0	64*	8	14
Clc1ccc(SCCOCCN2CCNCC2)cc1	-7	-1	0	59*	-15	-4
Cc1ccccc1-c1nc(CSCC(=O)NC2CCCCC2)c(C)o1	-15	0	0	-9	.	.
C=CCc1ccccc1OCCNCCOC	2	-2	0	52*	7	7
COc1ccc(CN2CCN(C3CCCCC3)CC2)c(OC)c1OC	8	1	0	76*	-4	2
COc1ccc(CN2CCN(Cc3ccco3)CC2)cc1OCc1ccccc1	1	0	0	60*	8	8
C[C@H]1O[C@@H](O[C@H]2[C@@H](O)C[C@H](O[C@H]3[C@@H](O)C[C@H](O[C@H]4CC[C@@]5(C)[C@H](CC[C@@H]6[C@@H]5C[C@@H](O)[C@]5(C)[C@@H](C7=CC(=O)OC7)CC[C@]65O)C4)O[C@@H]3C)O[C@@H]2C)C[C@H](O)[C@@H]1O	.	0	0	8	.	.
Cc1sc2ncn(CC(=O)NCC(=O)Nc3ccc4c(c3)OCO4)c(=O)c2c1C	-8	-2	0	55*	-1	14
CN1CCN(Cc2cn[nH]c2-c2ccc(Cl)cc2)CC1	4	0	1	38	.	.
O=C(N/N=C/c1c[nH]c2ccc(Br)cc12)C(O)c1ccccc1 (configuration not stated)	8	-1	0	12	.	.
CCOC(=O)CN1CCC(Cn2cnc3ccccc32)CC1	17	0	0	79*	7	17
Cc1ccc2nc(-c3ccccc3)cc(C(=O)Nc3ccc(C)c(Cl)c3)c2c1	-5	0	0	1	.	.
Clc1cccc(N2CCN(Cc3nnnn3CCc3ccccc3)CC2)c1	-11	0	0	1	.	.
